Source: PubChem
Most compounds without a hit are left out; they make up all but 2.3% or so of the library.
Nrf2 block: Nrf2 pathway inhibition | Potency, µM (titrated, usually from 46 µM), without a hit: top-dose activity change, negative = inhibition, usual class: inhibitors | 360,000 tested, 2.1% active | A549 ARE-Fluc reporter, luciferase luminescence, 18-24 h | AID 504444; also: potency is read from the fitted curve at half-maximal effect; % is scaled to controls: 0 for no effect and ±100 for the full control effect; nearly all actives have a fitted effect of over 60% in size
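A549 ARE_Fluc cells, 5000/well, 5% FBS OPTI-MEM; compounds in dose-response, 18-24 h at 37 °C/5% CO2; CellTiter-Fluor viability read (Ex 405/Em 525), then BugLite luciferase luminescence = Nrf2 activity.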
Nrf2 ARE act: Nrf2 pathway activation; Potency, µM (doses to about 46.1 µM), inactives show at the top dose activation, usual class: activators; 410,000 tested, 0.31% active; AID 624171; AREc32 ARE-luciferase reporter (MCF7-derived line), luminescence, 24 h; also: potency is read from the fitted curve at half-maximal effect; % of control where 0% means no effect; nearly all actives have a fitted effect of over 65% in size
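ARE activation measured as luciferase luminescence (Steady-Glo, 30 min RT) in AREc32_Fluc cells after 24 hr compound exposure at 37 deg C, 5% CO2; cells seeded overnight at 1000/well in OPTI-MEM, 5% FBS.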
A549 viability: A549 cytotoxicity, counter-screen for Nrf2 inhibitors. A549 ARE-Fluc cells, CellTiter-Fluor viability, 18-24 h. Potency, µM (highest dose often 46 µM), for inactives: top-dose activity change, negative = cytotoxicity, actives largely listed as inhibitors. 390,000 tested, 0.16% active; also: potency is read from the fitted curve at half-maximal effect; % is scaled to controls: 0 for no effect and ±100 for the full control effect
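A549 ARE-Fluc cells in 5% FBS OPTI-MEM, 5000 cells/well, rested 2 h then exposed to compounds in concentration-response for 18-24 h at 37 °C. Viability by CellTiter-Fluor fluorescence (Ex 405/Em 525) after 30 min; luciferase luminescence (BugLite, 15 min, RT) read afterwards.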
IL-2 act: activators of IL-2 | AID 652025 | 360,000 tested, 0.065% active | IL-2 activation reporter assay, cell-based qHTS; stimulated with anti-CD3/CD4/CD28 beads; in transgenic mouse T cells | activation, % (series mostly up to about 46 µM); in the data active = activation above about 50%; inconclusive = mostly about 30% to 49%; also: 0% is about no effect
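Using fluorescent plate cytometry, EGFP and DsRed are detected in transgenic mouse T cells stimulated 18 h at 37 degrees C with antibody-coated beads after 60 min compound pretreatment.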
Active calls of the source: *; ? = inconclusive; nt = not tested or not shown; [ ] = another dose, or the depositor's remark. Unless noted, calls follow the shape of the dose curve; as a rule, active = well fitted curve in the direction sought with a large enough effect; inconclusive = small, poorly fitted or top-dose-only effect, or another doubt; inactive = no such curve, though single readings can be large; an effect the other way counts as inactive or inconclusive.

SMILES	Nrf2 block	Nrf2 ARE act	A549 viability	IL-2 act
Cc1cccc(N2CCN(c3ncnc4onc(-c5ccc(F)cc5)c34)CC2C)c1 (configuration not stated)	24%	9%	9%	nt
Cc1cc[n+](C(C)C(=O)c2ccc(Cl)cc2)cc1 (configuration not stated)	?	0%	-3%	0
COc1ccc(-c2cc(C)no2)cc1S(=O)(=O)Nc1ccccc1	17%	4%	-14%	0
COc1ccccc1NCC(O)Cn1c2ccccc2c2ccccc21 (configuration not stated)	?	2%	21µM*	-1
N#Cc1nc(Nc2cc(Cl)cc(Cl)c2)nc(NC2CCCC2)n1	?	nt	-27%	nt
Cc1cccnc1Nc1nc(-c2ccccn2)cs1	?	27%	?	-1
O=C1NC2c3c(Cl)sc(Cl)c3C(=O)C2O1 (configuration not stated)	8%	16µM*	3%	-1
O=C(NCC(c1ccc(Cl)cc1)N1CCCCC1)c1ccccc1F (configuration not stated)	8%	4%	0%	nt
Cn1c(NCc2ccccc2)nc2c1c(=O)n(Cc1ccc(Br)cc1)c(=O)n2C	15µM*	3%	-12%	1
COC(=O)C1=C(C)NC2=C(C(=O)CC(C)(C)C2)C1c1cn(Cc2ccc(Br)cc2)nc1-c1ccccc1 (configuration not stated)	13µM*	-1%	-22%	-3
COc1ccc(Br)cc1CN(C)C(=O)C1=CC=CN2CCS(=O)(=O)N=C12	16µM*	0%	-11%	-2
COCCCNC(=O)c1c(NC(=O)Cc2coc3cc(C)ccc23)sc2c1CCCC2	?	0%	2%	nt
CSc1nc(N)nc(SCC(=O)Nc2ccc(Cl)cc2)c1C#N	15µM*	17%	?	-1
COc1ccc(CNc2nc3c(c(=O)n(Cc4ccc(Br)cc4)c(=O)n3C)n2C)cc1	18µM*	0%	-25%	-2
COc1cc(NC(=O)c2cc3nc(-c4ccc(C)cc4)cc(C(F)(F)F)n3n2)cc(OC)c1OC	-13%	0%	5%	nt
COc1cc(OC)c(-c2c3cc(O)c(=O)cc-3oc3cc(O)c(O)cc23)cc1OC	?	-2%	16µM*	-1
COc1ccc(C(=O)Nc2nc3ccccc3s2)c(OC)c1	7.3µM*	-2%	4%	-1
CCOC(=O)c1ccc(NC(=O)c2cn(-c3ccccc3)nc2-c2ccc(OC)c(OC)c2)cc1	-5%	4%	2%	nt
COc1cc2nc(C3CCC3)nc(N3CCN(c4ccccn4)CC3)c2cc1OC	26µM*	1%	?	4
COc1ccc(C2CC(C(F)(F)F)n3nc(C(=O)NCc4c(C)nn(C)c4C)c(Cl)c3N2)cc1 (configuration not stated)	21µM*	4%	-9%	-1
Cc1sc2nc(-c3ccccn3)[nH]c(=O)c2c1-c1ccccc1	12µM*	5%	-9%	2
COc1cccc(/C=C/C(=O)Nc2ccc(N3CCOCC3)cc2)c1OC	?	3%	1%	0
CC1CCc2[nH]c3ccc(C(=O)N(C)CC(=O)Nc4ccccc4Br)cc3c2C1 (configuration not stated)	?	4%	?	-1
COc1ccc(CCN2C(=O)CSC2=Nc2ccc(C(C)C)cc2)cc1OC	16µM*	3%	-21%	-1
O=C(Cc1ccc(NC(=O)N2CCCCc3ccccc32)cc1)Nc1ccccc1Br	?	3%	-2%	nt
SMILES	Nrf2 block	Nrf2 ARE act	A549 viability	IL-2 act
O=C(Nc1nc2ccccc2n1CCN1CCOCC1)c1cn(-c2ccccc2)nc1-c1ccccc1	21µM*	0%	?	0
CC(=O)N1CCc2cc(S(=O)(=O)CCC(=O)N3CCN(c4cc(C)ccc4C)CC3)ccc21	15µM*	0%	0%	2
COc1cc(NC(=O)Cc2noc3ccccc23)cc(OC)c1OC	-6%	6%	4%	nt
O=C(c1cn(CCOc2ccc(Cl)cc2)c2ccccc12)C1CCCCC1	-5%	1%	-2%	nt
COc1cccc(CNC(=O)c2ccc(-c3nc(CS(=O)(=O)c4ccccc4)c(C)o3)cc2)c1	23µM*	0%	7%	nt
N#CCCN(C(=O)CSc1nc2nc(-c3cccs3)cc(C(F)(F)F)c2c(=O)[nH]1)c1ccccc1	21µM*	-1%	2%	0
CN(C)c1ccc(C=c2c3ccccc3n3c2c2ccccc2[n+]3C)cc1	8.2µM*	8%	?	-1
C=C(C)c1cc2c(s1)c1cnn(Cc3ccccc3F)c(=O)c1n2C	?	nt	1%	nt
COc1ccc(C2Nc3ccc(NC(C)=O)cc3C(=O)N2Cc2cccc(Cl)c2)cc1COc1ccc(NC(C)=O)cc1 (configuration not stated)	?	nt	-6%	nt
CCc1nnc2c(NCc3ccccc3OC)nc3ccccc3n12	?	3%	0%	nt
c1nc(NCc2ccoc2)c2cc(-c3ccc4c(c3)OCO4)ccc2n1	14%	nt	-3%	nt
COc1ccc(Cn2c(=O)c3c(nc(NCCO)n3C)n(C)c2=O)cc1	-6%	-1%	4%	0
COc1ccc(CCNC(=O)Cc2c(C)c3c(cc(C)c4c(C)coc43)oc2=O)cc1OC	-5%	0%	-2%	nt
COc1ccc(-c2cn3nc(N4CCCC(C(=O)Nc5ccccc5OC)C4)sc3n2)cc1 (configuration not stated)	?	2%	4%	nt
CCc1nc2c(OCc3cccc(Cl)c3)cccn2c1N(C)C(C)=O	nt	8%	nt	55*
COc1cccc2cc(-c3nc(-c4ccccc4F)no3)c(=O)oc12	?	4%	6%	nt
N#Cc1c(NC(=O)c2ccc([N+](=O)[O-])o2)sc2c1CCC2	7%	?	?	-5
CC(=O)Nc1ccc(SCCN2CCN(CCc3ccccc3)CCC2=O)cc1	-33%	nt	-11%	nt
Cn1c(=O)n(C)c2cc(N3CCOCC3)c(NC(=O)c3ccccc3Br)cc21	-13%	7%	-14%	nt
CCCCn1c(SCC(=O)N2c3ccccc3CCc3ccccc32)nc2c1c(=O)n(C)c(=O)n2C	?	0%	-1%	0
O=C(CCN1C(=O)/C(=C/c2ccccc2Cl)SC1=S)NNC(=O)c1cccnc1	4%	9%	-4%	0
CCN(C(=O)C=Cc1ccco1)c1ccccc1	3%	14µM*	4%	0
O=C1CCCN1c1ccc(S(=O)(=O)NCCOc2ccccc2)cc1	13µM*	0%	-11%	-4
CN(CCOc1ccccc1)C(=O)c1ccc(Cl)c(S(=O)(=O)N2CCCCC2)c1	?	0%	-3%	0
CC(C)CN1C(=O)C(=O)N(CC(=O)Nc2cc(Cl)ccc2Oc2ccccc2)C1=O	23µM*	3%	?	7
COc1ccccc1/C=N/OCc1ccc(C#N)cc1	18µM*	0%	-5%	1
Cc1cccc(N2CCN(c3ncnc4onc(C)c34)CC2C)c1 (configuration not stated)	23µM*	0%	?	nt
COc1cccc(CC(=O)NCc2ccc3c(c2)CCN3C(C)=O)c1	nt	0%	4%	nt
O=C(Nc1ccccc1)C1CCN(S(=O)(=O)c2ccc3[nH]c4c(c3c2)CCCCC4)CC1	16µM*	-1%	-25%	nt
COc1ccc(OC)c(NC(=O)c2cc(C3CC3)nc3c2c(C)nn3-c2ccc(C)cc2)c1	-19%	-1%	4%	nt
